A selection: hits, their analogues and other compounds. The true share with any hit is near 2.6%.
Platelet DG rel: platelet dense granule release activity. human platelet-rich plasma, SFLLRN dense granule ATP release, luminescence. inhibition, %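 (compounds screened at 7.5 µM in platelet-rich plasma)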. 0.22% of 300,000 active. AID 1663;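 active = mean replicate score, as percent of positive control, at or above 50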
Exocytosis inh: blocks lytic granule exocytosis; TALL-104 LAMP-1 surface exposure, flow cytometry; cells stimulated with thapsigargin and PMA; inhibition, % at 10 µM; 0.66% of 360,000 active; AID 651702;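 active = inhibition above about 55%, limit read from the data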
PfM18AAP inh-1: PfM18AAP enzyme inhibition | recombinant PfM18AAP, H-Glu-NHMec fluorogenic cleavage | inhibition, % at 7.35 µM | 1.2% of 290,000 active;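 active = inhibition above the campaign mean inhibition over all tested compounds plus 3 SD, cut at about 28% in these data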;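 note: 0% = plate median of test compound wells and 100% = 2 mM ZnCl2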
Rce1 inhib: inhibitors of yeast Ras-converting enzyme; yeast membranes, quenched prenylated peptide cleavage fluorescence; calls only; 0.27% of 290,000 active; AID 2563;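 active = fall in fluorescence gain of 50% or more versus controls, with final raw signal at or below 3038400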;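 note: plate controls were neutral control wells for no effect and wells lacking membranes for full effect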
ABHD5-PLIN5 inh: blocks binding of human ABHD5 to perilipin-5; Q00G26+Q8WTS1; Split G. princeps luciferase complementation, luminescence, 4 h; inhibition, % at 4 µM; 0.78% of 360,000 active;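 active = inhibition above the mean inhibition across every tested compound plus 3 SD, cut at about 22% in these data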;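 note: 0% = DMSO only wells and the 100% control is not disclosed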
PfM18AAP inh-2: confirmation of Plasmodium falciparum M18 aspartyl aminopeptidase inhibitors; shares compounds with PfM18AAP inh-1; recombinant PfM18AAP, H-Glu-NHMec fluorogenic cleavage; inhibition, % at 7.35 µM; 28% of 2,400 active;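 active = mean inhibition over replicate wells above the hit cutoff set for the earlier primary screen, cut at about 29% in these data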;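 note: 0% = median of test compound wells and 100% = 2 mM ZnCl2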
CTSL1 confirm: Cathepsin L (human) inhibition, confirmation. purified cathepsin L1, Z-Leu-Arg-MCA fluorescence. 2,400 tested, under 10 active. shares compounds with PfM18AAP inh-1. inhibition, % at 5.96 µM;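 active = average inhibition across replicates above the hit cutoff set in the earlier primary screen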;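 note: 0% = median of test compound wells and 100% = Z-Phe-Ala-diazomethylketone 1 µM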
Target sequence (P07711 whole entry, looked up): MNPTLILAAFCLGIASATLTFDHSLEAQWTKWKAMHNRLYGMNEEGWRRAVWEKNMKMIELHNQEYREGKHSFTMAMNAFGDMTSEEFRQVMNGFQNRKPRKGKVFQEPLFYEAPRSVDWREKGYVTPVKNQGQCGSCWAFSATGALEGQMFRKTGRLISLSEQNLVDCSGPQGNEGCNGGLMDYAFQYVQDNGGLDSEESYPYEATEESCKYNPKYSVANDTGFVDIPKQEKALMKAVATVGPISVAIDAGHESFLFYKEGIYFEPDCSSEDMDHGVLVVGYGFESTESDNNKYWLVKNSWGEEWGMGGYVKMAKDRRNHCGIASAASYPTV
Starred values were filed as active, the others as inactive; i = inactive; . = no result given.

SMILES	Platelet DG rel	Exocytosis inh	PfM18AAP inh-1	Rce1 inhib	ABHD5-PLIN5 inh	PfM18AAP inh-2	CTSL1 confirm
O=C1/C(=C\c2ccccc2)CCc2c1[nH]c1ccccc21	2	2	-5	i	-11	.	.
NC(=O)CC1Nc2cccc3cccc(c23)NC1=O (stereo not given)	8	2	52*	i	-8	-52	1
CCOC(=O)Nc1ccc(S(=O)(=O)Nn2cnnc2)cc1	-3	2	41*	i	-1	47*	-1
O=c1c2ccccc2cnn1Cc1n[nH]c(=S)n1-c1ccc(F)c(Cl)c1	-3	0	21	i	-11	.	.
Cc1cc(C(=O)CSc2nc(N)cc(N)n2)c(C)n1-c1cccc(F)c1	2	-2	34*	i	-5	-37	-4
COc1ccc2cc(C(=O)C3CCCN(C(=O)c4ccnn4C)C3)ccc2c1 (stereo not given)	2	-2	5	i	1	.	.
CCOC(=O)c1sc(N/N=C/c2cc(Br)c(O)c(OC)c2)nc1C	-5	-16	37*	i	-8	11	-2
O=C(Cc1ccc(Cl)cc1)NNC(=S)NC(=O)c1cccnc1	-7	0	50*	i	-9	-16	3
O=c1c2cc3c(=O)n(-c4ccccc4O)c(=O)c3cc2c(=O)n1-c1ccccc1O	0	-6	41*	i	-9	-40	6
N/C(=N\OC(=O)c1ccc2c(c1)OCO2)c1cccc([N+](=O)[O-])c1	8	-1	4	i	-7	.	.
CN(C)c1ccc(C(=S)NC2CCCCC2)cc1	3	4	33*	i	-1	5	2
CC(=O)NCc1ccc(-c2csc(N)n2)s1	-3	2	37*	i	-22	-52	-6
O=C(COC(=O)Cc1c(F)cccc1Cl)NNC(=O)c1ccccc1	.	6	.	.	0	.	.
Oc1ccc(/C=N/Nc2ccc(Cl)nn2)c(O)c1O	10	3	65*	i	-15	49*	-1
Fc1ccc(/C=N/n2cnn(Cc3ccccc3Cl)c2=S)cc1	7	3	41*	i	0	-32	2
Cc1n[nH]c(C)c1CCC(=O)N/N=C/c1cccc([N+](=O)[O-])c1	-1	1	-1	i	2	.	.
COC(=O)C(Cc1ccccc1)NC(=O)c1cc(=O)[nH]c2ccccc12 (stereo not given)	-3	12	-8	i	7	.	.
Cc1nc(COC(=O)c2ccc(CO)cc2)cs1	0	-3	0	.	2	.	.
Cc1ccccc1CN1[C@@H]2c3ccccc3C[C@@H]2OCCS1(=O)=O	9	-5	-7	i	-1	.	.
CCOC(=O)CSc1nc2ccc(N3CCOCC3)cc2c(=O)n1Cc1ccc2c(c1)OCO2	-2	.	37*	i	.	-17	-2
Cc1nnc(SCC(=O)N(CC(C)C)c2c(N)n(CC(C)C)c(=O)[nH]c2=O)n1-c1ccccc1	1	-2	6	i	-15	.	.
COc1ccc(-n2nnnc2SCC(=O)c2ccc(O)c(O)c2)cc1	12	-4	35*	i	5	30*	-4
COc1ccc(Oc2cc(Cl)nc(N)n2)cc1	3	-2	3	i	-7	.	.
CCN=c1scc(C)n1/N=C/c1ccc(O)c(O)c1O	1	0	46*	i	-35	24	8
O=C(NCc1ccccc1)C1CCCC1	4	.	-3	i	.	.	.
SMILES	Platelet DG rel	Exocytosis inh	PfM18AAP inh-1	Rce1 inhib	ABHD5-PLIN5 inh	PfM18AAP inh-2	CTSL1 confirm
CCOC(=O)c1cc(S(=O)(=O)NC2CCCCC2)cn1C	-3	-2	-4	i	9	.	.
CCN(CC)c1ccc(N=Cc2cc(Br)ccc2O)cc1	3	17	37*	i	7	-18	-5
CCOC(=O)c1oc2c(O)c(O)ccc2c(=O)c1-c1nncn1-c1ccccc1	-9	0	46*	i	-6	26	5
COc1ccc(/C=N\NC(=O)c2cccc(Br)c2)c(OC)c1	0	5	11	i	-1	.	.
Nc1ccc(O)cc1C(=O)OCC(=O)c1ccc(C2CCCCC2)cc1	18	-4	36*	i	-7	-21	-2
Cn1c(SCC(=O)c2ccc(-c3ccccc3)cc2)nnc1-c1ccco1	1	-9	-12	i	3	.	.
CN1C(=O)CS(=O)c2ccc(C(=O)NC3CC3)cc21 (stereo not given)	1	0	44*	i	-5	-13	2
CCN1CCN(C(=S)c2ccc(Cl)cc2)CC1	6	-3	44*	i	7	36*	0

Assay outcomes from PubChem BioAssay.
